Bioassay records deposited in PubChem by National Center for Advancing Translational Sciences (NCATS).
In the library only some 19% were active in any assay of this set; here they are far more common.
HT1080 IDH1KD tx: kills HT-1080 cells with IDH1 knockdown; HT-1080 IDH1 knockdown viability, ATP luminescence, 48 h; Potency, µM (top dose mostly 46.1 µM), for the others: at the highest dose activity, negative = toxicity, usual class: cytotoxic; 360,000 compounds, 2% hits; AID 686971;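 also: potency is read from the fitted curve at half-maximal effect; 0% = DMSO wells and -100% = cell-free medium wells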
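HT-1080-IDH1KD cells (IDH1 knocked down), 750/well in RPMI with 5% FBS, treated with compound 48 h at 37 degrees C. Viability by CellTiter-Glo luminescence, normalised to DMSO and no-cell wells; concentration-response curves classed.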
HT1080-NT tox: kills 2HG-producing HT-1080-NT fibrosarcoma cells | 360,000 compounds, 1.6% hits | AID 686970 | Potency, µM (highest dose often 46.1 µM), inactives show top-dose activity, negative = less viability, most hits filed as cytotoxic | HT-1080-NT fibrosarcoma viability, CellTiter-Glo ATP luminescence, 48 h;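 also: NT is the 2HG producing partner of a matched IDH1 knockdown line; potency is read from the fitted curve at half-maximal effect; 0% = DMSO-treated cells and -100% = media-only wells without cells; nearly all actives have a fitted effect of over 55% in size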
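Compounds were tested in concentration-response format on HT-1080-NT cells for 48 hours at 37 degrees C. Cell viability came from CellTiter-Glo luminescence; curves were classified by r2, response magnitude and activity.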
TDP1 cell CPT: growth inhibition of DT40 Tdp1-/-;hTDP1 cells with camptothecin (screen for TDP1 inhibitors); Potency, µM (titrated, usually from 46.2 µM), inactives show top-dose activity change, negative = growth inhibition, hits mostly inhibitors; AID 686979; 420,000 compounds, 12% hits; chicken DT40 Tdp1-/-;hTDP1 cells + 20 nM CPT, ATP luminescence, 48 h; also: potency is read from the fitted curve at half-maximal effect; nearly all actives have a fitted effect of over 55% in size
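Chicken DT40 Tdp1-/- cells stably complemented with human TDP1 were seeded at 400 cells/well in medium containing 20 nM camptothecin, exposed to pin-transferred compounds, and grown at 37 °C for at least 48 hr. Viability was read as ATP luminescence.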
TDP1 cell noCPT: qHTS for Inhibitors of human tyrosyl-DNA phosphodiesterase 1 (TDP1): qHTS in cells in absence of CPT. DT40 Tdp1-/- hTDP1 cells, no CPT, ATP luminescence, 48 h. Potency, µM (series often up to 46.2 µM), for inactives: at the highest dose activity change, negative = growth inhibition, hits mostly inhibitors. 420,000 compounds, 15% hits. AID 686978, 2013; also: potency is read from the fitted curve at half-maximal effect; nearly all actives have a fitted effect of over 55% in size
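Seeded 400 DT40-hTDP1 cells/well (vehicle DMSO, no 20 nM CPT); pinned compounds; ≥48 hr at 37 °C; CellTiter-Glo luminescence as viability measure.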
uPA surface inh: cell surface uPA generation inhibition. AID 540303. Potency, µM (top dose mostly 38.3 µM), without a hit: at the highest dose activity change, negative = inhibition, hits mostly inhibitors. 330,000 compounds, 0.31% hits. cell surface uPA generation assay, qHTS; active = well fitted inhibition curve with a large enough effect; inconclusive = small, poorly fitted or top-dose-only effect; inactive = no such curve, though single readings can be large or run the other way; tested in mouse RAW 264.7 cells; also: potency is read from the fitted curve at half-maximal effect; nearly all actives have a fitted effect of over 55% in size
IL1B secr inh: inflammasome signaling inhibition, IL-1 beta readout. 360,000 compounds, 4.7% hits. activity change, % at 57.5 µM. THP-1 LPS/ATP IL-1B secretion, AlphaLISA, 16 h; stronger effect = lower value; in the data active = activity change below about -50%; inconclusive = mostly about -30% to -49%
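Secreted IL-1B measured by AlphaLISA bead assay after 16 h compound exposure of THP-1 cells; compounds (final up to 57.5 uM) added 1 h before LPS (250 ng/mL) and ATP (1.25 mM) stimulation; lower signal means less secretion.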
* hit, by the source's call; [ ] = remark or other dose. Unless noted, calls follow the shape of the dose curve; as a rule, active = well fitted curve in the direction sought with a large enough effect; inconclusive = small, poorly fitted or top-dose-only effect, or another doubt; inactive = no such curve, though single readings can be large; an effect the other way counts as inactive or inconclusive. Unless noted, % is scaled to controls: 0 for no effect and ±100 for the full control effect.

Results for CCOC(=O)c1cnc2ccccc2c1Nc1ccc(N2CCOCC2)cc1 ?
TDP1 cell CPT: inconclusive; TDP1 cell noCPT: -19%

Results for CCOc1ccc(NS(=O)(=O)c2cc3c4c(c2)C(C)C(=O)N4CCC3)cc1 (centres undefined) ?
HT1080 IDH1KD tx: -1%; HT1080-NT tox: 12%; TDP1 cell CPT: inconclusive; TDP1 cell noCPT: inconclusive; uPA surface inh: 7%; IL1B secr inh: 30

What do the screens show for `CCOc1ccc(N=C(C)C2=C(O)c3ccccc3C2=O)cc1`?
HT1080 IDH1KD tx: 15%; HT1080-NT tox: 0%; TDP1 cell CPT: 22%; TDP1 cell noCPT: inconclusive; uPA surface inh: -6%; IL1B secr inh: inconclusive

How did COc1ccc(-c2ccnc3nc(N4CCN(c5ccccc5)CC4)nn23)cc1 do in these assays?
HT1080 IDH1KD tx: -12%; HT1080-NT tox: 1%; TDP1 cell CPT: inconclusive; TDP1 cell noCPT: 21µM*; uPA surface inh: 3%; IL1B secr inh: -10

Results for Cc1cccc(/C=N/n2c(-c3cc(-c4ccccc4)n[nH]3)n[nH]c2=S)c1 ?
HT1080 IDH1KD tx: 14%; HT1080-NT tox: 0%; TDP1 cell CPT: 16µM*; TDP1 cell noCPT: inconclusive; uPA surface inh: -2%; IL1B secr inh: -3

What do the screens show for `CCc1cc[n+](C(C(=S)Nc2cccc(C)c2)=C([O-])c2ccc(C)c([N+](=O)[O-])c2)cc1`?
HT1080 IDH1KD tx: 0%; HT1080-NT tox: -2%; TDP1 cell CPT: 16µM*; uPA surface inh: -7%; IL1B secr inh: -18

What do the screens show for `OC(Cc1ccccc1Br)c1ncc(-c2cccc(C(F)(F)F)c2)[nH]1` (centres undefined)?
HT1080 IDH1KD tx: 16µM*; HT1080-NT tox: inconclusive; TDP1 cell CPT: 23µM*; TDP1 cell noCPT: 16µM*; IL1B secr inh: -61*

Results for COc1ccc2c(c1)cc1c(=O)n(CC(=O)NC3CCCCC3)nc(C)n12 ?
TDP1 cell CPT: 8%; TDP1 cell noCPT: 3%

How did O=C(Nc1ccc2[nH]ccc2c1)c1cccs1 do in these assays?
HT1080 IDH1KD tx: 11%; HT1080-NT tox: 9%; TDP1 cell CPT: -20%; TDP1 cell noCPT: -1%; uPA surface inh: 7.1µM*; IL1B secr inh: inconclusive

How did CCC1CN(S(=O)(=O)c2cc(-c3cc(C)no3)ccc2OC)c2cc(C)ccc2O1 (centres undefined) do in these assays?
HT1080 IDH1KD tx: -13%; HT1080-NT tox: -11%; TDP1 cell CPT: 18µM*; TDP1 cell noCPT: 23µM*; uPA surface inh: -4%; IL1B secr inh: -1

Results for C[C@H](NC(=O)OC(C)(C)C)[C@@H](O)c1ccco1 ?
TDP1 cell CPT: 1%; TDP1 cell noCPT: -11%

What do the screens show for `Cc1ccc(C(=O)N2CCN(Cc3nc4sc5c(c4c(=O)[nH]3)CCCC5)CC2)cc1`?
HT1080 IDH1KD tx: 12%; HT1080-NT tox: 7%; TDP1 cell CPT: 29µM*; TDP1 cell noCPT: 21µM*; uPA surface inh: -3%; IL1B secr inh: 9

How did CC(=O)Nc1ccc(C2NC(=O)CCC2[N+](=O)[O-])cc1 (centres undefined) do in these assays?
HT1080 IDH1KD tx: 6%; HT1080-NT tox: 7%; TDP1 cell CPT: 13%; TDP1 cell noCPT: 4%; uPA surface inh: 1%; IL1B secr inh: 13

How did CC1=CC(C2CC(=O)N(c3ccc(C)cc3)C2=O)CC2C(=O)N(c3ccc(C)cc3)C(=O)C12 (centres undefined) do in these assays?
HT1080 IDH1KD tx: -16%; HT1080-NT tox: 4%; TDP1 cell CPT: 12%; TDP1 cell noCPT: inconclusive; uPA surface inh: -1%; IL1B secr inh: 0

How did CC(C)n1c(=O)c2ccccc2n1Cc1cn(-c2ccc(Cl)cc2)nn1 do in these assays?
HT1080 IDH1KD tx: -9%; HT1080-NT tox: 0%; TDP1 cell CPT: inconclusive; TDP1 cell noCPT: inconclusive; IL1B secr inh: -11

Results for O=S(OCCN1CCCC1)C(c1ccccc1)c1ccccc1 (centres undefined) ?
HT1080 IDH1KD tx: inconclusive; HT1080-NT tox: -23%; TDP1 cell CPT: inconclusive; TDP1 cell noCPT: inconclusive; uPA surface inh: -16%; IL1B secr inh: -90*

What do the screens show for `CCN(CC)CCOC(=O)c1ccc(N/C=C(/C#N)c2nc(-c3ccc(OC)cc3)cs2)cc1`?
HT1080 IDH1KD tx: -13%; HT1080-NT tox: -5%; TDP1 cell CPT: 4.1µM*; TDP1 cell noCPT: 4.6µM*; uPA surface inh: 1%; IL1B secr inh: -5

How did C[N+](C)(CCOc1ccccc1)Cc1cccs1 do in these assays?
TDP1 cell CPT: 6%; TDP1 cell noCPT: -25%

Results for CC1(C)CC(=O)C=C(c2ccc(-c3ccccc3)cc2)C1=O ?
HT1080 IDH1KD tx: -13%; HT1080-NT tox: -7%; TDP1 cell CPT: inconclusive; TDP1 cell noCPT: 26µM*; IL1B secr inh: -7

How did Cc1cc(NS(=O)(=O)c2ccc(NC(=O)COc3c(C)cc(Br)cc3C)cc2)no1 do in these assays?
HT1080 IDH1KD tx: inconclusive; HT1080-NT tox: -17%; TDP1 cell CPT: 21µM*; TDP1 cell noCPT: 23µM*; uPA surface inh: 4%; IL1B secr inh: 35

Results for COc1ccc(CC(=O)N(Cc2ccccc2)c2ccc(C)cc2)cc1S(=O)(=O)N1CCOCC1 ?
HT1080 IDH1KD tx: -2%; HT1080-NT tox: 2%; TDP1 cell CPT: 18µM*; TDP1 cell noCPT: 16µM*; uPA surface inh: -5%; IL1B secr inh: -30

Results for C[C@@H]1CC=C[C@H]2[C@H]1C(=O)N(Cc1ccccc1)[C@H]2c1ccc(Br)cc1F ?
HT1080 IDH1KD tx: -15%; HT1080-NT tox: -20%; TDP1 cell CPT: inconclusive; TDP1 cell noCPT: inconclusive; uPA surface inh: 15%; IL1B secr inh: 60

What do the screens show for `O=S1(=O)N[C@@H](c2ccccc2)COc2cc(Br)ccc21`?
HT1080 IDH1KD tx: 1%; HT1080-NT tox: 5%; TDP1 cell CPT: -16%; TDP1 cell noCPT: inconclusive; IL1B secr inh: -6

How did Cc1cc2c(cc1S(=O)(=O)NCc1ccccc1Cl)OCC(=O)N2 do in these assays?
TDP1 cell CPT: inconclusive; TDP1 cell noCPT: -18%

What do the screens show for `CC(C)(C)OC(=O)N1CCC(CC2CC(c3ccncc3)=NO2)(C(=O)O)CC1` (centres undefined)?
HT1080 IDH1KD tx: 13%; HT1080-NT tox: 8%; TDP1 cell CPT: 16%; TDP1 cell noCPT: -4%; uPA surface inh: 9%; IL1B secr inh: 16
